# Laboratory results as given in the supplement of paper PMC10338343.
# ± gives the standard deviation. Over roughly 6,200 sequences, “pre-steady-state target cleavage rate” has its median near 0.29; the highest 2% begin near 2. This is one part of a sample in which the highest values are shown more often than they occur.
# Tested on: MIWI (PIWIL1) piRISC loaded with piRNA #1 (30 nt)
# Experiment: pre-steady-state target cleavage rate (min^-1); MIWI and MILI are mouse PIWI proteins and EfPiwi is from a freshwater sponge; tags in brackets are library labels; higher = faster piRNA-guided slicing of the target
# Details: guide: piRNA #1 5'p-UGAGGUAGUAGGUUGUAUAGUAUCCAGAGG; auxiliary factor: 500 nM mouse GTSF1
# Summary of the method: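 The pre-steady-state cleavage rate was calculated from a burst-and-steady-state fit. Data came from Cleave-'n-Seq, in which […] transcribed, DNA-blocked target RNA library was mixed with 1 nM active affinity-purified piRISC carrying one synthetic guide, with or without 500 nM GTSF1 partner protein, in HEPES–potassium acetate buffer at 33 °C for 0–8 or 0–960 min. Uncleaved targets were sequenced and normalised to depth and to weakly complementary targets, three trials were pooled, and k3 was capped at 0.0001 min^-1.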
# 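Further: 1 nM active piRISC with 0.1 nM target library at 33 °C single turnover.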
row,Sequence,pre-steady-state target cleavage rate
1,CCUCUGGAUACUAUACAACCUACUACCUACA,1.79 ± 0.096
2,GGUGCUGGAUACUAUACAACCUACUACCUCA,1.85 ± 0.11
3,GGAGACCUAUCUAUACAACCUUCUACCACA,0.136 ± 0.015
4,GGACUGGAUGCUAUACAACCUACUACCUCA,1.82 ± 0.15
5,GGACUGGAUACUAUACAACCUACUACCUCCA,2.19 ± 0.17
6,GGACUGGAUACUAUACUACCUACAACCUCA,0.39 ± 0.057
7,CCUCUGGAAUACUAUACAACCUACUACCUCA,2.19 ± 0.13
8,GGAGUGCAUACUAUACUACCUACUACCUCA,1.13 ± 0.092
9,CCUCUGGAUAGAAUACAACCUACUACCUCA,1.24 ± 0.066
10,CCUCUAGGAUACUAUACAACCUACUACCUCA,2.12 ± 0.12
11,GGAGACGAUACUAUACAACCUAGAUCCUCA,0.113 ± 0.015
12,CCUCUCGAUACUAUACAACCUACAACCUCA,1.34 ± 0.077
13,CCUUCUGGAUACUAUACAACCUACUACCUCA,2.22 ± 0.12
14,GCUCUGGAUACUAUACAACCUACUACCUAA,1.83 ± 0.12
15,GCUCUGCAUUCUAUACAACCUACUACCUCA,1.65 ± 0.11
16,GCUCUCGAUACUAUACAACCUACUACCACA,2.17 ± 0.15
17,CCUCUGGUUACUAAACAACCUACUACCUCA,2.34 ± 0.16
18,CCACUGGUUACUAUACAACCUACUACCUCA,2.28 ± 0.14
19,CCUCAGCAUACUAUACAACCUACUACCUCA,2.12 ± 0.13
20,GCUCUGGAUACUAUGCAACCUACUACCUCA,1.84 ± 0.1
21,CCUCUGGAUACUUACAACCUACUACCUCA,1.3 ± 0.12
22,CCUCUGCAUACAAUACAACCUACUACCUCA,2.02 ± 0.12
23,GGUCUGGUACUAUACAACCUACUACCUCA,1.73 ± 0.11
24,GGAGUGCAUACAAUACAACCUACUACCUCA,1.11 ± 0.092

row,Sequence,pre-steady-state target cleavage rate
1,GGAGAGGAUACUAUACAACCUUCUAGCUCA,0.0222 ± 0.0082
2,GGAGUGGAUUCUAAACAACCUACUACCUCA,0.994 ± 0.069
3,GGUCUAGAUACUAUACAACCUACUACCUCA,1.81 ± 0.11
4,CAUCUGGAUACUAUACAACCUACUACCUCA,1.37 ± 0.066
5,GGAGACCUAUGAUAUCAACCUACUACCUACA,< 0.0001
6,CCUCUGGCAUACUAUACAACCUACUACCUCA,2.31 ± 0.12
7,GGUCGGGAUACUAUACAACCUACUACCUCA,1.66 ± 0.11
8,GCUCUGGAUACUAUACAACCUCCUACCUCA,1.2 ± 0.052
9,GGAGACCUAUGAUAUGUACCAACAACCUCA,< 0.0001
10,GGAGAGAGAUACUAUACAACCUACUACCUCA,2.02 ± 0.12
11,GGUCUGGAUACUAUUCAACCUACUACCACA,0.506 ± 0.045
12,CUUCUGGAUACUAUACAACCUACUACCUCA,1.99 ± 0.11
13,GGUCUGGAUACUAUACAACCUACUACUUCA,1.32 ± 0.095
14,GCUCUCCAUACUAUACAACCUACUACCUCA,2.13 ± 0.13
15,GGAGACCAUACUAUACAUCCUAGUACCUCA,0.343 ± 0.029
16,CCUCUGCAUACUAUACAACCUACAACCUCA,1.7 ± 0.12
17,GGUAUGGAUACUAUACAACCUACUACCUCA,1.88 ± 0.11
18,GCUCUCGAUAGUAUACAACCUACUACCUCA,1.95 ± 0.13
19,GGAGACGAUACGUAUACAACCUACUACCUCA,1.4 ± 0.13
20,GGUCUGGAUACAAUACAACCUAGUACCUCA,0.562 ± 0.054
21,GCAGUGGAUACUAUACAACCUACUACCUCA,1.85 ± 0.095
22,GGUCUGGUUACUAUACAACCUACUACCACA,0.747 ± 0.068
23,CCUCUGGAAACUAUUCAACCUACUACCUCA,2.02 ± 0.13
24,GGAGUGGAUACUUUACAACCUACUACCUCA,1.53 ± 0.086

row,Sequence,pre-steady-state target cleavage rate
1,CCUCUGGAUACUAUACAAACUACUACCUCA,1.27 ± 0.047
2,GCUCUGGAUACUAUACAACCUACUACCUA,1.37 ± 0.1
3,GGUCUGGAAACUAUACAACCAACUACCUCA,0.138 ± 0.015
4,GGAGUGGAUACUAUACAACCUACGUACCUCA,0.712 ± 0.076
5,GGAGUGCAUACUAUACAACGUACUACCUCA,0.714 ± 0.039
6,GGAGACGAUACUUUACAACCUACUAGCUCA,0.142 ± 0.027
7,GGACUCGAUUCUAUACAACCUACUACCUCA,1.61 ± 0.14
8,GGUCUCGAUACAAUACAACCUACUACCUCA,1.77 ± 0.12
9,GGAGACCUAACUAUACAACCUACUACCAGA,0.385 ± 0.062
10,GGUCUGGAUAGUAUACAACGUACUACCUCA,0.319 ± 0.047
11,GCUCUCGAUACUAUACAACCUACUACCUCA,1.86 ± 0.11
12,GGACAGGAUACUAUUCAACCUACUACCUCA,1.69 ± 0.11
13,GCUCCGGAUACUAUACAACCUACUACCUCA,1.81 ± 0.12
14,GGAGAGGAUACUAUACAACCUACUACCUUA,1.28 ± 0.066
15,GGAGAGGAAACUAUACAACGUACUACCUCA,0.27 ± 0.037
16,GGAGUGGUUACAAUACAACCUACUACCUCA,1.2 ± 0.079
17,GCUCAGGAAACUAUACAACCUACUACCUCA,1.78 ± 0.1
18,GCUCAGGAUACUAUACAACCUACUACCUCA,1.85 ± 0.11
19,GGUCUGAGAUACUAUACAACCUACUACCUCA,1.89 ± 0.11
20,GCUCUAGGAUACUAUACAACCUACUACCUCA,1.85 ± 0.095
21,CCUCUGGUUACUAUUCAACCUACUACCUCA,2.15 ± 0.14
22,GCUGUGCAUACUAUACAACCUACUACCUCA,1.91 ± 0.12
23,GGAGACGAUACUAUACUAGCUACUACCUCA,0.579 ± 0.048
24,GGAGACCUAUGUAUACCACCUACUACCUCA,0.0149 ± 0.0026
